Laboratory results from PubChem BioAssay (NCI).
Several values for one entry are separate records, joined by “and”; a condition that tells them apart may be missing. Equal entries are not always repeated. About 79,000 compounds went through this panel and 15% of them were active in at least one assay; those are over-represented in the sample as a whole. Values without a mark were called inactive. Activity calls are given as the source filed them. No stated cut-off is given here; in the data, active means growth inhibition above about 70%; inactive means the rest.

Test: NCI Yeast Anticancer Drug Screen. Data for the mgt1 strain (AID 153)
Conditions: S. cerevisiae mgt1 mutant growth inhibition, stronger effect = higher value
Experimental: Growth inhibition of yeast strains with defined genetic alterations is measured as a screen for potential anti-cancer activity. Selected strains with alterations in DNA damage repair or cell cycle control were exposed to compounds and growth inhibition was measured relative to vehicle treated controls. The strain used in this assay is mgt1

| SMILES | growth inhibition (at 1.2 µM) | growth inhibition (at 3.7 µM) | growth inhibition (at 11.0 µM) | growth inhibition (at 33.0 µM) | growth inhibition (at 100.0 µM) |
| --- | --- | --- | --- | --- | --- |
| O=Cc1ccccc1B(O)O | 0% | 2% | 76% (active) | 99% (active) | 99% (active) |
| COc1ccc(/C(=N/O)c2ccccc2C2=Nc3ccccc3C(NCc3ccccc3)O2)cc1C (stereo not given) | -2% | -3% | -1% | 31% | 97% (active) |
| CSc1ccc2c(c1)C(N1CCN(C)CC1)Cc1ccccc1S2 (stereo not given) | -33% | -31% | -49% | 74% (active) | 99% (active) |
| O=C1c2ccc(O)cc2C(=O)c2c(O)ccc(O)c21 | 1% | 10% | 78% (active) | 93% (active) | 91% (active) |
| COc1ccc(C(=O)OCCc2ccccc2)cc1 | -4% | -3% | -3% | -5% | -4% |
| O=C1OC(c2ccc(Cl)cc2)Sc2ccccc21 (stereo not given) | 6% | 8% | 17% | 97% (active) | 94% (active) |
| COc1ccc2[nH]c3c(C)c4cc[n+](C)cc4c(C)c3c2c1 | 15% and 2% | 28% and 12% | 26% and 24% | 38% and 29% | 39% and 55% |
| CC[N+]1(C)CCC(O)(/C=C/c2ccc(Cl)c(Cl)c2)C(C(=O)/C=C/c2ccc(Cl)c(Cl)c2)C1 (stereo not given) | 7% | 72% (active) | 99% (active) | 99% (active) | 99% (active) |
